Compound activity from PubChem BioAssay.
VHR inh abs: blocks human VHR1 dual specificity phosphatase. P51452. recombinant VHR phosphatase, pNPP absorbance. inhibition, % at 13.3 µM. 290,000 compounds, 0.52% hits. AID 1654; in the data active = inhibition above about 50%
Target sequence (P51452 whole entry, looked up): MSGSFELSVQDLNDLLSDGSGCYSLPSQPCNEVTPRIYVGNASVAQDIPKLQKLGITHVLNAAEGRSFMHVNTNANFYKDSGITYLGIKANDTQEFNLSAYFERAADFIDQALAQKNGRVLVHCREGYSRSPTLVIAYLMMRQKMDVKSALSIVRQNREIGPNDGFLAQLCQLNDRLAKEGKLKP
3CLpro inhibitor: SARS-CoV 3CLpro protease inhibition; P0C6X7; 290,000 compounds, 0.14% hits; inhibition, % at 6 µM; AID 1706; recombinant SARS-CoV 3CLpro, quenched FRET peptide cleavage; in the data active = inhibition above about 12%
Bead autofluor: counter-screen for toxin protease inhibitors: compound fluorescence. compound autofluorescence counterscreen, microsphere flow cytometry; stronger effect = higher value. fluorescence intensity (concentration not given with the values). 360,000 compounds, 3.1% hits; in the data active = fluorescence intensity above about 16000; inconclusive = no clear call, values can overlap the other calls
BoNT-A LC inh2: inhibitors of Botulinum neurotoxin A light chain protease | multiplex microsphere protease substrate cleavage, flow cytometry | AID 588499 | 360,000 compounds, 0.17% hits | inhibition, % at 10 µM; note: plate controls were buffer without enzyme for full effect and enzyme alone for no effect
BoNT F protease: blocks Botulinum neurotoxin F light chain protease; Multiplex microsphere protease cleavage assay, flow cytometry; inhibition, % at 10 µM; 360,000 compounds, 0.22% hits; in the data active = inhibition above about 35%, passing the limit was not always enough; inconclusive = no clear call, values can overlap the other calls; note: plate controls were buffer without enzyme for full effect and enzyme alone for no effect
Anthrax LF inh2: anthrax lethal factor protease inhibition; P15917; multiplex microsphere protease cleavage assay, LF; inhibition, % at 10 µM; 360,000 compounds, 0.12% hits; note: plate controls were buffer without enzyme for full effect and enzyme alone for no effect
* marks the source's active call; other numbers are inactive results; ? = inconclusive; . = not tested or not shown. Only some compounds are listed: those with a hit (about 3.9% of all), similar ones and a draw of the others. Cut-off read from the data, not from the text of the source, unless noted: active = inhibition above about 30%; inconclusive = no clear call, values can overlap the other calls; inactive = below that.

SMILES	VHR inh abs	3CLpro inhibitor	Bead autofluor	BoNT-A LC inh2	BoNT F protease	Anthrax LF inh2
Nc1nc2ccc(Cl)cc2cc1C(=O)NCc1ccc(Oc2ccccc2)cc1	.	.	5114	1.1	-2.2	5.4
O=C(Nc1cccc(Cl)c1)OCc1cn(-c2ccccc2)nn1	23.8	6.3	5337	-0.4	-4.0	-10.6
CC1(C(=O)Nc2nnc(SCc3ccccc3)s2)Cc2ccccc2C(=O)O1 (stereo not given)	-30.8	1.4	22013*	3.6	4.7	-7.0
Cc1ccc2c(c1)C(c1ccc(N3CCOCC3)cc1)=NNC(c1cccs1)=N2	25.0	-4.3	20609*	0.3	0.7	-2.5
CN(C(=O)c1cccc(NC(=O)Cc2ccc(NC(=O)C3CCN(C(=O)C4CCC4)CC3)cc2)c1)C1CCC1	.	.	3518	-0.1	-3.5	-7.6
CC1(C)CC(=O)C=C(NCC(O)c2ccccc2)C1 (stereo not given)	-22.9	2.6	3794	-2.3	-9.0	-2.2
Oc1ccc(C=Nc2ccc(N3CCOCC3)cc2)c(O)c1	10.5	-1.7	4790	-1.0	-15.1	-2.7
O=C(CN1CCOCC1)Nc1ccccc1Cl	16.1	-3.9	6200	-0.6	1.3	5.0
CCCCC(CC)C1OCC(CN2CCCC2)O1 (stereo not given)	-7.8	-0.5	19353*	?	11.3	-2.8
Cc1ccc(S(=O)(=O)N(C)C)cc1NC(=O)COC(=O)c1ccc2c(c1)OCCO2	7.2	-1.9	4426	1.0	-0.4	0.9
O=C1NN(c2ccccc2)C(=O)/C1=C/c1ccc(-c2ccc(C(=O)O)cc2)o1	-3.5	1.8	3630	0.6	-32.1	-8.1
N#Cc1c(NC(=S)NC(=O)c2ccccc2)sc2c1CCN(CCc1ccccc1)C2	-7.4	-9.3	.	.	.	.
O=S(=O)(c1ccc(N2CC=C(c3ccccc3)CC2)nc1)N1CCCC1	-5.6	1.6	24332*	?	-6.4	-1.3
COc1cccc(NC(=O)N2CCCCCC2)c1	22.9	3.9	5094	3.1	-3.7	1.5
CC(COc1cccc2ccccc12)CN1CCN(C)CC1 (stereo not given)	4.5	-5.8	24009*	-1.5	-5.5	-2.0
CCNC(=O)c1sc(-c2ccccc2)nc1C	35.7	1.7	21235*	?	-3.8	0.6
COc1ccccc1C(=O)NC(C)C(c1cccs1)N1CCN(C)CC1 (stereo not given)	17.8	3.6	23363*	-0.4	1.3	-1.2
COc1cccc(C(=O)N2CCC[C@@H]2C(=O)N2CCC[C@H]2C(=O)NCc2ccncc2)c1	.	.	5663	-0.4	-9.8	7.1
O=S(=O)(c1ccc2ccccc2c1)N(CC(O)COCc1ccco1)c1ccccc1 (stereo not given)	7.2	3.9	23464*	-0.9	-2.5	-6.3
OCCOc1ccc(CN2CCN(CCCc3ccccc3)C(CCO)C2)cc1 (stereo not given)	16.5	3.4	3926	0.8	?	-5.2
CCc1cc(CNC(=O)c2ccc(OC)c(OC3CCN(C(C)C)CC3)c2)on1	57.1*	-3.7	6252	1.0	9.3	1.9
Cc1ccc(-c2csc(=S)n2CC(=O)OCC(=O)NC(C)C(C)C)cc1 (stereo not given)	-3.3	6.7	16450*	0.5	-0.4	-1.8
CCN1CCN(C(c2cccs2)C(C)NC(=O)CC(C)C)CC1 (stereo not given)	11.6	0.8	9515	0.5	8.7	-2.5
O=C1CCCC2=C1C(c1ccc(Cl)cc1)n1c(s/c(=C\c3ccc4ccncc4c3)c1=O)=N2 (stereo not given)	14.7	-2.4	3020	36.6*	16.8	22.1
CCC(=O)N(C)C[C@H]1Oc2ncc(C#Cc3ccncc3)cc2C(=O)N([C@@H](C)CO)C[C@@H]1C	.	.	3376	-0.3	4.0	-9.7
SMILES	VHR inh abs	3CLpro inhibitor	Bead autofluor	BoNT-A LC inh2	BoNT F protease	Anthrax LF inh2
Cc1cc(C)nc(SCC(=O)Nc2sc3c(c2C#N)CCC(C)C3)n1 (stereo not given)	.	-0.3	2477	-1.2	-25.9	-5.2
O=C(Nc1ccc2c(c1)OCO2)c1cc2nc(C3CC3)cc(C(F)(F)F)n2n1	26.1	6.4	9919	0.2	-11.0	-2.1
Cc1cccc(C)c1NC(=O)CSc1nnc(CCCCCNC(=O)OC(C)(C)C)o1	10.2	-0.6	16539*	-2.0	-5.6	-10.5
COc1nc(OC)nc(N2CCC(C(=O)NCc3ccco3)CC2)n1	1.8	0.3	19494*	2.3	1.8	-0.4
CCC1Oc2ccc(C)cc2N(CC(=O)NCC2CCCO2)C1=O (stereo not given)	-4.2	-1.1	5167	0.2	2.0	-0.1
Cn1c(SCC(=O)NC(C)(C)C)nnc1-c1cccc(NC(=O)c2ccccc2F)c1	6.4	-0.6	11248	-2.9	-14.1	3.6
CCOC(=O)c1[nH]c(C)c(C(=O)N(C)Cc2ccccc2)c1C	6.2	-5.1	18491*	3.2	1.0	2.5
CCCCOc1ccc(S(=O)(=O)Nc2ccc(NC(C)=O)cc2)cc1	13.6	1.4	21764*	1.4	0.3	-1.7
